The sample as a whole holds a higher share of hits than the screen did.
Luciferase inh: qHTS Assay for Inhibitors of Firefly Luciferase. Luciferin 4-monooxygenase (Photinus pyralis), P08659. purified firefly luciferase, luminescence, 8 min. Potency, µM (highest dose often 57.1 µM), without a hit: top-dose activity change, negative = inhibition, most hits filed as inhibitors. hit rate 2.2% among 72,000; note: potency is the fitted concentration of half-maximal effect; % is set by controls: 0 for no effect and ±100 for the full control effect; nearly all actives have a fitted effect of over 40% in size
Target sequence (P08659 whole entry, looked up): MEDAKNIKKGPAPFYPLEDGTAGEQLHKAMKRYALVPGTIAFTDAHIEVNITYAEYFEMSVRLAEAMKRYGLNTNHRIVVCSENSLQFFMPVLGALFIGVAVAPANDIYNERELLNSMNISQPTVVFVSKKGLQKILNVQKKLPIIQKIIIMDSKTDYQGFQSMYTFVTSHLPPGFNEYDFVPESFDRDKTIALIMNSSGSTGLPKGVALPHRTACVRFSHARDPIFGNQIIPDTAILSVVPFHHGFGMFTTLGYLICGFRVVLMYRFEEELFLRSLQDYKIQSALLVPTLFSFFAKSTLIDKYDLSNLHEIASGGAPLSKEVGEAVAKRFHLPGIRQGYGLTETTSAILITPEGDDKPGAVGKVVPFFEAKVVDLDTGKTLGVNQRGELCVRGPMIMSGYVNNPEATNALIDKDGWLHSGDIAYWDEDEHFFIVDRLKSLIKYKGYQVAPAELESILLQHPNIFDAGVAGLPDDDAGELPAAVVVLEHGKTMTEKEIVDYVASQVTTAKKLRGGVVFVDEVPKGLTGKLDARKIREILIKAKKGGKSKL
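Titration-based qHTS; buffer 50 mM imidazole pH 7.2, 50 mM KCl, 7 mM MgCl2, 10 uM ATP, 0.01% Tween 20, 0.05% BSA; luciferase/luciferin detector mix added after compound; 8 min, ambient; luminescence.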
IMPase cell inh: qHTS Assay for Identifying the Cell-Membrane Permeable IMPase Inhibitors | AID 901, 2007 | Inositol monophosphatase 1 (Rattus norvegicus), P97697 | CHO-M1 cells, IP1 accumulation, HTRF TR-FRET ratio | inhibition (IP1 accumulation), % at 46.1 µM | 120,000 tested, under 10 active; active = well fitted curve in the direction sought with a large enough effect in the signal ratio, not every such curve was filed as active; inconclusive = small, poorly fitted or top-dose-only effect, or a change in a side signal; inactive = no such curve, though single readings can be large or run the other way; the % refers to the signal ratio;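 note: cells stimulated with carbachol in lithium chloride buffer; plate controls were DMSO basal wells for no effect and reference inhibitor wells for full effect; higher means more IMPase inhibition seen as more IP1 and lower FRET ratio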
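CHO-M1 cells (CHO stably expressing M1 receptor), compound up to 46 uM final, stimulated with carbachol (50 uM as added) in buffer with 50mM LiCl, pH 7.4, 30 min at 37C. Cytosolic IP1 read by TR-FRET; AC50 from Hill fits.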
Hsp90 Hop PPI: qHTS Assay for Disrupters of an Hsp90 Co-Chaperone Interaction | AlphaScreen TPR2A-His6 binding biotin-Hsp90 C-terminal peptide | Potency, µM (top dose mostly 57 µM), for the others: top-dose activity change, negative = inhibition | hit rate 0.44% among 71,000 | AID 595, 2007; active = well fitted curve in either direction with a large enough effect; inconclusive = small, poorly fitted or top-dose-only effect, or another doubt; note: potency is the fitted concentration of half-maximal effect; % is set by controls: 0 for no effect and ±100 for the full control effect
p53ts 39C tox: qHTS Screen for Compounds that Selectively Target Cancer Cells with p53 Mutations: Cytotoxicity of p53ts Cells at the Nonpermissive Temperature; hit rate 1.5% among 130,000; H1299-p53A138V viability at 39C, ATP luminescence, 24 h; Potency, µM (doses to about 46.1 µM), inactives show at the highest dose activity change, negative = cell killing, hits mostly cytotoxic; AID 902, 2007; note: potency is the fitted concentration of half-maximal effect; % is set by controls: 0 for no effect and ±100 for the full control effect; nearly all actives have a fitted effect of over 55% in size
p53ts 32C tox: qHTS Screen for Compounds that Selectively Target Cancer Cells with p53 Mutations: Cytotoxicity of p53ts Cells at the Permissive Temperature; H1299-p53A138V at 32C, ATP luminescence viability, 24 h; Potency, µM (series often up to 46.1 µM), for inactives: at the top dose activity change, negative = cytotoxicity, most hits filed as cytotoxic; hit rate 0.93% among 130,000; AID 924, 2007;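 note: potency is the fitted concentration of half-maximal effect; 0% = DMSO and -100% = full killing by reference compound; nearly all actives have a fitted effect of over 55% in size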
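Viability by ATPlite luminescence after 24 h compound treatment (up to 46 uM) at the permissive 32C. Cells are H1299 carrying p53 A138V. Scale runs from DMSO basal to 100 uM tamoxifen as full kill; AC50 from Hill fits.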
IkB signaling: IkB Signaling | hit rate 0.04% among 110,000 | ABC-DLBCL IkBa-CBG/CBR dual luciferase ratio, 4 h; response scale: scaled: untreated 0%, proteasome inhibitor 100% | Potency, µM (highest dose often 57.1 µM), for the others: at the top dose IkBa stabilization activation; active = well fitted curve in the direction sought with a large enough effect in the signal ratio, not every such curve was filed as active; inconclusive = small, poorly fitted or top-dose-only effect, or a change in a side signal; the % refers to the signal ratio;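 note: potency is the fitted concentration of half-maximal effect; the direction sought is a rising ratio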
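Luminescence ratio of IκBα-fused green versus native red beetle luciferase in OCI-Ly3 cells, 4 h post-doxycycline with compound; red signal alone, scaled from basal (0%) to zero light (-100%), flagged nonspecific or cytotoxic effects.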
Hsp90-TPR2A inh: Confirmation Concentration-Response Assay and Counterscreen for Disrupters of an Hsp90 Co-Chaperone Interaction; AlphaScreen TPR2A-His6 / biotin-Hsp90 peptide binding; hit rate 100% among 45; shares compounds with Hsp90 Hop PPI; activity, negative = inhibition, % at 40 µM or 46 µM, hits read low;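 active = compound lowering the Hsp90 and TPR2A binding signal, whether or not the linker counterscreen also flagged it as an artifact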
* marks the source's active call; other numbers are inactive results; u = inconclusive; x = no result shown; [ ] = dose if it differs, or a comment. Unless noted, calls come from the whole dose curve; as a rule, active = well fitted curve in the direction sought with a large enough effect; inconclusive = small, poorly fitted or top-dose-only effect, or another doubt; inactive = no such curve, though single readings can be large; an effect the other way counts as inactive or inconclusive.

SMILES | Luciferase inh | IMPase cell inh | Hsp90 Hop PPI | p53ts 39C tox | p53ts 32C tox | IkB signaling | Hsp90-TPR2A inh
O=C(CN1C(=O)CCC1=O)Nc1nc(-c2ccccn2)cs1 | -1% | -1 | 2.5µM* | 9% | -1% | -3% | -100*[alpha-screen platform artifact]
CN(C)CCC(=O)c1ccc2c(c1)OCO2 | 6% | 3 | -1% | -8% | -4% | u | x
Cn1c(=O)[nH]c2nnc(-c3ccccc3)nc2c1=O | x | x | x | x | x | x | 12
COc1ccc(N(Cc2ccccc2)S(=O)(=O)c2cccc(C(=O)NC3=NCCS3)c2)cc1 | x | 2 | x | x | x | x | x
Cc1ccc(C2=Nc3ccccc3N(CC(=O)NCc3ccc(Cl)cc3)C(=O)C2)cc1C | x | x | x | -18% | 4% | -2% | x
Cn1cccc1C(=O)Nc1nc(-c2ccccn2)cs1 | 20µM* | -3 | 6.3µM* | u | -27% | u | -100*[alpha-screen platform artifact]
CCCCNC(=O)CSc1nc2ccccc2c(=O)n1C1CCCC1 | 2% | -8 | 1% | 9% | 16% | 0% | -100*[alpha-screen platform artifact]
NCCNS(=O)(=O)c1cccc2cnccc12 | -1% | 1 | -2% | u | -4% | u | x
O=C(Nc1nccs1)c1ccc(COc2ccc(F)cc2)o1 | -7% | -3 | -1% | 3% | -1% | 6% | x
O=S(=O)(Nc1cccc2ncccc12)c1cccs1 | 0% | 0 | 16µM* | 57% | 18% | u | -100*[alpha-screen platform artifact]
Cc1ccc(NC(=O)CCCCCC2NC(=O)NC2C)cc1 (stereo not given) | -1% | 19 | 0.013µM* | -5% | 1% | -1% | -99*[alpha-screen platform artifact]
COc1ccc(-n2c(=O)c(-c3cccs3)nc3cnc(N4CCOCC4)nc32)cc1 | -1%[11.4 µM] | x | -2% | -8% | -11% | -4%[11.4 µM] | x
CCN(CC)C(=O)c1sc2nc(-c3ccccn3)[nH]c(=O)c2c1C | -15% | x | 7.9µM* | -26% | -25% | 10% | -99*[alpha-screen platform artifact]
Cc1ccc(NC(=O)CCSc2nc(-c3ccc4c(c3)OCO4)cc(C(F)(F)F)n2)c(C)c1 | x | u | x | u | -3% | 0% | x
Brc1ccc(-c2nn3c(-c4ccccn4)nnc3s2)o1 | 1% | -1 | 7.9µM* | 5% | 9% | u | -99*[alpha-screen platform artifact]
CC(C)(C)C1CCc2onc(C(=O)NC3CCCC3)c2C1 (stereo not given) | 1% | 9 | 12% | -5% | -7% | 0% | x

Source: PubChem BioAssay
